# Laboratory results: PubChem BioAssay
# The source made the active and inactive calls. Unless noted, the rule behind the calls is not given here.
# Tests used:
# [1] = resazurin metabolic signal in HepG2 cells – cell-based, resazurin fluorescence, 24 h, PK04 Diversity Set, profiling panel (AID 1172); conditions: HepG2 viability, higher = more signal
# [2] = budding yeast growth changes without added modifier – OD600, strain BY4716, 24 h, basal condition, primary screen (AID 1173); conditions: S. cerevisiae BY4716 growth, OD600, 24 h; higher = more signal, called active from +8 up or from −8 down
# [3] = viability profiling in MM1S myeloma cells – cell-based, resazurin fluorescence, basal, 24 h, PK04 Diversity Set, profiling panel (AID 1174); conditions: higher = more signal, called active from +8 up or from −8 down;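 note: MM1S multiple myeloma cell line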
# [4] = molecular target: Dihydroorotate dehydrogenase (quinone), mitochondrial (Plasmodium falciparum (isolate 3D7)) (UniProt Q08210); test: inhibition of P. falciparum DHODH – biochemical, C-terminal His tag, absorbance 600 nm, primary screen (AID 1175); conditions: PfDHODH enzyme, DCIP absorbance 600 nm; higher = more signal, called active from +8 up or from −8 down;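 note: recombinant parasite enzyme with a five histidine tag at its C terminus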
# [5] = inhibition of PAO1 biofilm formation – strain PAO1, LB-PBS medium, absorbance 600 nm, primary screen (AID 1176); conditions: P. aeruginosa PAO1 growth/biofilm, A600, 12 h; higher = more signal
# [6] = growth modulation of vineyard yeast isolate – strain RM11-1a, OD600, basal, 24 h, primary screen (AID 1177);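 note: cultures grown under basal conditions with no added stressor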; conditions: S. cerevisiae RM11-1a growth, OD600, 24 h; higher = more signal, called active from +8 up or from −8 down
# [7] = growth of efflux-deficient E. coli DRC39 – strain DRC39, OD650, 24 h, E. coli filamentation inducers, primary screen (AID 1178);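 note: growth measured as culture turbidity by optical density at 650 nm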; conditions: E. coli DRC39 acrAB, higher = more signal, called active from +8 up or from −8 down
# [8] = growth of efflux-deficient E. coli DRC39 – strain DRC39, OD650, 48 h, E. coli filamentation inducers, primary screen (AID 1179);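 note: screen aims at cell division blockers that make cells filament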; conditions: E. coli DRC39 delta-acrAB growth, higher = more signal, called active from +8 up or from −8 down
# [9] = viability profiling in RPMI8226 myeloma cells – cell-based, resazurin fluorescence, basal, 24 h, PK04 Diversity Set, profiling panel (AID 1180); conditions: higher = more signal;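 note: RPMI8826 multiple myeloma cell line at 5000 cells per well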
# [10] = molecular target: E3 ubiquitin-protein ligase XIAP (Homo sapiens) (UniProt P98170); test: small molecules binding XIAP protein – biophysical, small-molecule microarray, fluorescence 635 nm, primary screen (AID 1181); conditions: higher = more signal;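 note: score merges 667 nm emission and signal to noise over triplicate slides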
# [11] = test system: XIP peptide (Xip251-270) binding; test: XIP fragment 251-270 binding compounds – biochemical, small-molecule microarray, fluorescence 635/667 nm, 0.1 µg/mL protein, primary screen (AID 1182); conditions: fluorescent protein binding, 635 nm, higher = more signal, called active from +8 up or from −8 down
# XIP peptide (Xip251-270) = test: compounds binding XIP fragment 251-270 – biochemical, small-molecule microarray, fluorescence 635/667 nm, 0.5 µg/mL protein, primary screen (AID 1183); conditions: fluorescence 635 nm, higher = more signal
# [12] = blood-stage malaria parasite viability loss – strain 3D7, DAPI fluorescence, 100 nL, primary screen (AID 1184);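 note: parasites grown inside human red blood cells in medium with human serum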; conditions: P. falciparum 3D7 growth, 3 d, higher = more signal
# [13] = molecular target: Homeobox protein Hox-A13 (Mus musculus) (UniProt Q62424); test: disruptors of Hoxa13 oligonucleotide interaction – biochemical, fluorescence polarization, labeled oligonucleotide, primary screen (AID 1185); conditions: Hoxa13:DNA binding, 15 min, higher = more signal, called active from +8 up or from −8 down
# [14] = blockers of DNA damage checkpoint Chk1 activation – imaging, HeLa, hydroxyurea, phospho-Chk1 antibody, percent positive cells, primary screen (AID 1186); conditions: hydroxyurea-induced phospho-Chk1 immunofluorescence imaging, higher = more signal
# [15] = blockers of DNA damage checkpoint Chk1 activation – imaging, HeLa, hydroxyurea, phospho-Chk1 nuclear intensity, primary screen (AID 1187); conditions: hydroxyurea-induced phospho-Chk1 immunofluorescence imaging, higher = more signal
# Chain of Dihydroorotate dehydrogenase (quinone), mitochondrial (Plasmodium falciparum (isolate 3D7)) (Q08210 whole entry, looked up): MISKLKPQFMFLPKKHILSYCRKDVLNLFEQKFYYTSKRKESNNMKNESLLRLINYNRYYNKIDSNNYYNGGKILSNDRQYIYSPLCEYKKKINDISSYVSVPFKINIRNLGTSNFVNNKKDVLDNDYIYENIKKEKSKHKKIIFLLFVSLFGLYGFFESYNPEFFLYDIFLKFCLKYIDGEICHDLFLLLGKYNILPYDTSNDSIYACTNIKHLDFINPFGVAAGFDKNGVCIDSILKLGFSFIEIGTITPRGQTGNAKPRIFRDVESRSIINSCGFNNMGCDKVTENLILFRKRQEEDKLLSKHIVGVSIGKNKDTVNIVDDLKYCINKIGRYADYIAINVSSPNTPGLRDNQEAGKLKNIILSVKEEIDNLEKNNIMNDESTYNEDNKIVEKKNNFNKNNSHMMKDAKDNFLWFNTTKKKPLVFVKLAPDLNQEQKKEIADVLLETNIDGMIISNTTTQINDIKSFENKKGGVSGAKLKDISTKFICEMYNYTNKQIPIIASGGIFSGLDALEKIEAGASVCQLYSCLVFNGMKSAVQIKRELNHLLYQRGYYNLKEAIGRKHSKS
# Chain of E3 ubiquitin-protein ligase XIAP (Homo sapiens) (P98170 whole entry, looked up, the tested form may be a part): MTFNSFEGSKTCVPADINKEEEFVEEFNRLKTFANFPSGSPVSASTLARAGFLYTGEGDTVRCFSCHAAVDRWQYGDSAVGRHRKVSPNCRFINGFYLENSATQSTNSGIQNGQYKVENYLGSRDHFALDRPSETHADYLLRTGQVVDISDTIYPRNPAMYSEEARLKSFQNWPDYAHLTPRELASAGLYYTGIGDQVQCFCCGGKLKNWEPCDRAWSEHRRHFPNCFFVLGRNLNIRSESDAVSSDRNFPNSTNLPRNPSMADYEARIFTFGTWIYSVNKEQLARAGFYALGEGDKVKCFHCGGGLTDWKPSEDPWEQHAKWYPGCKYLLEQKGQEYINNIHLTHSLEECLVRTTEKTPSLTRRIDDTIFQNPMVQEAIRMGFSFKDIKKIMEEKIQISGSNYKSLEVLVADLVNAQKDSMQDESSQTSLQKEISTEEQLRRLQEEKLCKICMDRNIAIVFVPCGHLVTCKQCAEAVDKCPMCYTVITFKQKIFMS
# Chain of Homeobox protein Hox-A13 (Mus musculus) (Q62424 whole entry, looked up): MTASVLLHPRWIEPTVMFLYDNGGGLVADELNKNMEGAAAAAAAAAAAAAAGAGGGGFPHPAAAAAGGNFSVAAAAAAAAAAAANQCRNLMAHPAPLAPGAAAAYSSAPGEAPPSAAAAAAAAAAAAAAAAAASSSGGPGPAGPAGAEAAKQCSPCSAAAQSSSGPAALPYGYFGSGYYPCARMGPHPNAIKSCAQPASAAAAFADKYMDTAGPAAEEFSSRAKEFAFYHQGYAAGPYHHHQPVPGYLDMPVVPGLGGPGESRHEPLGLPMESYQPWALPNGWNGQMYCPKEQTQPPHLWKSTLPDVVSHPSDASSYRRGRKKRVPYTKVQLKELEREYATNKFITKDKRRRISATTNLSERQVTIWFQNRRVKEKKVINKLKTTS
structure (smiles),measurement,setting,value
CCC[C@@H]1[C@@H](Sc2ccccc2)[C@@H](C(=O)O)[C@H](c2ccc(C)cc2)N1S(=O)(=O)c1ccc(C)cc1,z-score,[1],-0.428
same,z-score,[2],-1.99 (inactive)
same,z-score,[3],-0.0959 (inactive)
same,composite z-score,[4],-1.04 (inactive)
same,z-score,[5],0.257 (inactive)
same,z-score,[6],-0.122 (inactive)
same,z-score,[7],-0.008 (inactive)
same,z-score,[8],0.329 (inactive)
same,z-score,[9],-0.862
same,composite z-score,[10],-0.0062
same,composite z-score,[11],0.163 (inactive)
same,composite z-score,XIP peptide (Xip251-270),0.787
same,z-score,[12],0.552
same,z-score,[13],-5.85 (inactive)
same,z-score,[14],0.275 (inactive)
same,z-score,[15],0.971 (inactive)
COCCOC(=O)N1C(=O)[C@@]2(c3cc(C#CC4(O)CCCCCC4)ccc31)[C@H](C(=O)NC[C@H](O)c1ccccc1)[C@H]1C(=O)O[C@H](c3ccccc3)[C@H](c3ccccc3)N1[C@@H]2c1ccc(O)cc1,z-score,[1],0.982
same,z-score,[2],-0.598 (inactive)
same,z-score,[3],0.483 (inactive)
same,composite z-score,[4],-0.122 (inactive)
same,z-score,[5],-0.108 (inactive)
same,z-score,[6],0.759 (inactive)
same,z-score,[7],0.0468 (inactive)
same,z-score,[8],0.321 (inactive)
same,z-score,[9],-0.0629
same,composite z-score,[10],-0.131
same,composite z-score,[11],0.273 (inactive)
same,composite z-score,XIP peptide (Xip251-270),0.78
same,z-score,[12],-0.44
same,z-score,[13],-1.8 (inactive)
same,z-score,[14],0.302 (inactive)
same,z-score,[15],0.487 (inactive)
Cc1ccccc1C(O)C1C=CC2C(=O)N(c3ccccc3)C(=O)C2N1Nc1ccccc1F (stereo unspecified),z-score,[1],-0.954
same,z-score,[2],-0.822 (inactive)
same,z-score,[3],-1.08 (inactive)
same,composite z-score,[4],0.115 (inactive)
same,z-score,[5],1.07 (inactive)
same,z-score,[6],0.362 (inactive)
same,z-score,[7],-0.274 (inactive)
same,z-score,[8],-0.542 (inactive)
same,z-score,[9],-1.01
same,composite z-score,[10],0.202
same,composite z-score,[11],1.5 (inactive)
same,composite z-score,XIP peptide (Xip251-270),0.646
same,z-score,[12],0.907
same,z-score,[13],-2.9 (inactive)
same,z-score,[14],1.27 (inactive)
same,z-score,[15],1.11 (inactive)
CC(C)CNC(=O)[C@@H]1c2ccccc2C(=O)N(C2Cc3ccccc3C2)[C@H]1c1ccc(CO)cc1,z-score,[1],0.98
same,z-score,[2],-0.283 (inactive)
same,z-score,[3],0.76 (inactive)
same,composite z-score,[4],-0.417 (inactive)
same,z-score,[5],0.444 (inactive)
same,z-score,[6],-1.09 (inactive)
same,z-score,[7],0.725 (inactive)
same,z-score,[8],1.03 (inactive)
same,z-score,[9],1.4
same,composite z-score,[10],-0.109
same,composite z-score,[11],0.45 (inactive)
same,composite z-score,XIP peptide (Xip251-270),0.509
same,z-score,[12],0.134
same,z-score,[13],-2.36 (inactive)
same,z-score,[14],-0.281 (inactive)
same,z-score,[15],-0.121 (inactive)
CC(C)C(=C=CC[C@@H](O)c1ccc(OCCO)cc1)CCO,z-score,[1],1
same,z-score,[2],-3.28 (inactive)
same,z-score,[3],1.21 (inactive)
same,composite z-score,[4],-2.88 (inactive)
same,z-score,[5],0.13 (inactive)
same,z-score,[6],-1.17 (inactive)
same,z-score,[7],1.61 (inactive)
same,z-score,[8],1.52 (inactive)
same,z-score,[9],1.52
same,composite z-score,[10],-0.0645
same,composite z-score,[11],0.308 (inactive)
same,composite z-score,XIP peptide (Xip251-270),0.222
same,z-score,[12],-2.09
same,z-score,[13],-2.38 (inactive)
same,z-score,[14],-0.201 (inactive)
same,z-score,[15],1.37 (inactive)
CCC(CC)C(O)C1C=CC2C(=O)N(C)C(=O)C2N1N1CCCCC1 (stereo unspecified),z-score,[1],-0.735
same,z-score,[2],-0.0172 (inactive)
same,z-score,[3],-1.21 (inactive)
same,composite z-score,[4],-1.17 (inactive)
same,z-score,[5],0.571 (inactive)
same,z-score,[6],-0.266 (inactive)
same,z-score,[7],-0.652 (inactive)
same,z-score,[8],-0.686 (inactive)
same,z-score,[9],-1.12
same,composite z-score,[10],0.167
same,composite z-score,[11],0.865 (inactive)
same,composite z-score,XIP peptide (Xip251-270),0.708
same,z-score,[12],0.907
same,z-score,[13],-6.35 (inactive)
same,z-score,[14],0.687 (inactive)
same,z-score,[15],0.562 (inactive)
COCCCNC(=O)[C@@H]1c2ccccc2C(=O)N(C2CCCCC2)[C@H]1c1ccc(CO)cc1,z-score,[1],0.559
same,z-score,[2],-0.32 (inactive)
same,z-score,[3],0.614 (inactive)
same,composite z-score,[4],-0.271 (inactive)
same,z-score,[5],0.745 (inactive)
same,z-score,[6],-0.611 (inactive)
same,z-score,[7],0.0359 (inactive)
same,z-score,[8],-0.122 (inactive)
same,z-score,[9],0.505
same,composite z-score,[10],-0.0773
same,composite z-score,[11],-0.209 (inactive)
same,composite z-score,XIP peptide (Xip251-270),0.339
same,z-score,[12],-1.76
same,z-score,[13],-0.837 (inactive)
same,z-score,[14],0.226 (inactive)
same,z-score,[15],-0.182 (inactive)
CC1CC/C=C\[C@H]2OC34C=CCN(CCN5CCOCC5)C(=O)[C@H]3N(CCCCCCO)C(=O)[C@@H]4C2C(=O)O1 (stereo partly specified),z-score,[1],-0.655
same,z-score,[2],-0.195 (inactive)
same,z-score,[3],-0.513 (inactive)
same,composite z-score,[4],0.85 (inactive)
same,z-score,[5],-0.717 (inactive)
same,z-score,[6],0.615 (inactive)
same,z-score,[7],0.125 (inactive)
same,z-score,[8],0.602 (inactive)
same,z-score,[9],0.761
same,composite z-score,[10],0.288
same,composite z-score,[11],0.135 (inactive)
same,composite z-score,XIP peptide (Xip251-270),0.935
same,z-score,[12],1.04
same,z-score,[13],-5.39 (inactive)
same,z-score,[14],-0.453 (inactive)
same,z-score,[15],0.519 (inactive)
COc1ccc(CCNC(=O)[C@@]2(Sc3ccc(C)cc3)CC(=O)N(C(C)C)[C@@H]2c2ccc(CO)cc2)cc1,z-score,[1],-0.335
same,z-score,[2],0.748 (inactive)
same,z-score,[3],-0.416 (inactive)
same,composite z-score,[4],0.557 (inactive)
same,z-score,[5],0.745 (inactive)
same,z-score,[6],1.06 (inactive)
same,z-score,[7],-0.252 (inactive)
same,z-score,[8],-0.602 (inactive)
same,z-score,[9],-0.218
same,composite z-score,[10],0.0132
same,composite z-score,[11],0.117 (inactive)
same,composite z-score,XIP peptide (Xip251-270),0.66
same,z-score,[12],-0.302
same,z-score,[13],-3.28 (inactive)
same,z-score,[14],0.0372 (inactive)
same,z-score,[15],-0.0512 (inactive)
COC(=O)[C@@]1(Cc2ccc(F)cc2)[C@H]2c3cc(C(=O)N(C)C)n(CCO)c3C[C@H]2CN1C(=O)c1ccccc1,z-score,[1],-0.359
same,z-score,[2],-0.092 (inactive)
same,z-score,[3],-0.438 (inactive)
same,composite z-score,[4],-0.844 (inactive)
same,z-score,[5],0.865 (inactive)
same,z-score,[6],-0.251 (inactive)
same,z-score,[7],-0.356 (inactive)
same,z-score,[8],-0.0099 (inactive)
same,z-score,[9],-0.0323
same,composite z-score,[10],0.49
same,composite z-score,[11],1.79 (inactive)
same,composite z-score,XIP peptide (Xip251-270),0.39
same,z-score,[12],0.196
same,z-score,[13],-4.71 (inactive)
same,z-score,[14],-0.0514 (inactive)
same,z-score,[15],0.138 (inactive)
CC(C)=CCN(C(=O)C#Cc1ccccc1)[C@H](CO)c1ccccc1,z-score,[1],-3.85
same,z-score,[2],-0.192 (inactive)
same,z-score,[3],-5.79 (inactive)
same,composite z-score,[4],0.885 (inactive)
same,z-score,[5],-0.0218 (inactive)
same,z-score,[6],3.26 (inactive)
same,z-score,[7],0.163 (inactive)
same,z-score,[8],-2.57 (inactive)
same,z-score,[9],-5.82
same,composite z-score,[10],0.165
same,composite z-score,[11],-0.415 (inactive)
same,composite z-score,XIP peptide (Xip251-270),-0.0445
same,z-score,[12],-1.83
same,z-score,[13],-7.52 (inactive)
same,z-score,[14],-0.956 (inactive)
same,z-score,[15],-0.6 (inactive)
